In all, about 71,000 compounds went through this assay and about 1,300 (1.8%) were called active. Entries that show only a call come without a potency. The sample holds actives, similar compounds and a random draw of the others, so the mix is not that of the screen. Calls come from the whole dose curve.
Potency is the fitted concentration of half-maximal effect.

Sequence of Beta-lactamase (Escherichia coli (strain K12)) (P00811 whole entry, looked up): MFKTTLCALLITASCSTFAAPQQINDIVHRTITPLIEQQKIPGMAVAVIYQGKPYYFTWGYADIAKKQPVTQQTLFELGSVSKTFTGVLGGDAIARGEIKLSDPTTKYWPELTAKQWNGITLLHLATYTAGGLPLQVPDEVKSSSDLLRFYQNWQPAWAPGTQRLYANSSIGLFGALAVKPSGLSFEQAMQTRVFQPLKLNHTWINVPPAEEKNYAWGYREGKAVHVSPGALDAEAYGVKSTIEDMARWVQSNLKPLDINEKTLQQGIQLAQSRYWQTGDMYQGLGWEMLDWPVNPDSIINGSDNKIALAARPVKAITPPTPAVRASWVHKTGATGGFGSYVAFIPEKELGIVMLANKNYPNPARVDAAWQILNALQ

This test has as its target Beta-lactamase (Escherichia coli (strain K12)) (UniProt P00811). Put plainly: Promiscuous and Specific Inhibitors of AmpC Beta-Lactamase (assay without detergent). The settings on record: AmpC nitrocefin hydrolysis, absorbance 480 nm, no detergent; series mostly up to 28.7 µM. As for the experimental part: NIH Molecular Libraries Screening Centers Network [MLSCN]
NIH Chemical Genomics Center [NCGC]
PI Name: Shoichet, Brian K.
This aggregation profiling approach exploits the sensitivity of aggregate formation to detergent. Inhibition of b-lactamase is measured in the presence and absence of 0.01% Triton X-100. See Pubchem assay "Promiscuous and Specific Inhibitors of AmpC Beta-Lactamase (assay with detergent)" for related screen. Compounds that inhibit only in the absence of detergent are considered likely promiscuous aggregators.
A screen of 1,030 compounds was performed in Brian Shoichet's lab in 96-well format. AmpC activity was measured by following the absorbance at 480 nm. Nitrocefin is a chromogenic substrate: while nitrocefin is yellow (lmax 390 nm), the product of its hydrolysis is red (lmax 486 nm, 17,000 M-1). AmpC beta lactamase was provided by Brian Shoichet and Brian Feng, UCSF.
NCGC Assay Protocol Summary:
20 mM phosphate buffer, pH 7.0
Triton X-100: No Detergent screen: 0.0001%, Detergent screen: 0.01%.
Buffer in columns 3 and 4 as negative control (no enzyme).
5.3 nM AmpC in columns 1, 2, 5-48. Titration of UCSF compound 9 control (from 10 mM, then 1:2) pin-transferred to column 2. Column 1 is neutral (100% activity).
Six uL of reagents were dispensed to 1536-well Greiner black clear bottom plates. Compounds and controls (23 nL) were transferred via Kalypsys PinTool. The plates were incubated for 15 min at room temperature, and then 2 uL of 800 uM solution of nitrocefin was added to start the reaction. The plates were immediately transferred to and read every 20 seconds for 4 min on ViewLux (Perkin-Elmer) High-throughput CCD imager using 480 nm absorbance protocol. During dispense, reagent bottles were kept submerged into 4 deg C water bath.
Keywords: NIH Roadmap, MLSCN, MLI, MLSMR, qHTS, NCGC, AmpC Beta-Lactamase, Aggregation.
Regarding `O=C(NCc1ccco1)c1nc(-c2ccccc2)n(-c2ccccc2)n1`, the Potency entry was “inactive”.

In the case of `CNC(=O)CSc1nnnn1-c1ccc(C)cc1C`, the Potency entry was “inactive”.

As for `Cc1nc2ccc(S(=O)(=O)NCC(=O)NCCN3CCCCC3C)cc2s1` (stereo unspecified), the Potency result is “inactive”.

Regarding `O=C(c1ccco1)N1CCN(C(=O)C2CC(c3ccc(F)cc3)=NO2)CC1` (stereo unspecified), the Potency was 3.98 µM [single pt active] (active).

Regarding `O=C(NCc1cccnc1)c1ccc(CS(=O)(=O)c2ccc(Br)cc2)o1`, the Potency was 3.16 µM (active).

On to `COc1ccc2[nH]cc(CCNc3nc(-c4cccc(NS(C)(=O)=O)c4)nc4ccccc34)c2c1`, for which the Potency result was “inactive”.

For `COC(=O)C1=C(C)Nc2ncnn2C1c1ccco1` (stereo unspecified), the Potency result was “inactive”.

For `C=C(C)Cn1c(SCC(=O)NCc2ccco2)nc2sc3c(c2c1=O)CCC3`, the Potency result is “inactive”.

In the case of `C=CCOC(=O)COCCC(C)C`, the Potency result is “inactive”.

With `CC(=O)Oc1ccc2c(C)c(CC(C)O)c(=O)oc2c1` (stereo unspecified), the Potency result is “inactive”.

With `Cc1c2cn[nH]c(=O)c2c(C)n1Cc1ccc(F)cc1`, the Potency result was “inactive”.

Take `O=C(NC1CCCCC1)n1c(=O)oc2cc(S(=O)(=O)N3CCCCC3)ccc21`: the Potency entry is “inactive”.

For the compound `Cc1nc(C)c(C(=O)Nc2cccc(C)c2C)o1`, the Potency is 3.98 µM [single pt active] (active).

Turning to `CN/C(=C\[N+](=O)[O-])NCCSCc1csc(CN(C)C)n1`, the Potency entry is “inactive”.

As to `COc1ncnc2c1N=C1CC(C)(C)CC(N)=C1S2`, the Potency entry was “inactive”.

With `O=C(O)CCCC(=O)Nc1ccccc1-n1ccnc1`, the Potency result was “inactive”.

As for `CCOC(=O)N1CCN(C(=O)C2CC(c3ccc(F)cc3)=NO2)CC1` (stereo unspecified), the Potency is 3.98 µM [single pt active] (active).

In the case of `Cc1ccc(CNC(=O)CCCNC(=O)c2ccc(Cl)cc2)n1C`, the Potency entry is “inactive”.

Turning to `COc1cc2c(cc1OC)C(c1ccncc1)CC(=O)N2` (stereo unspecified), the Potency entry is “inactive”.

As to `CCOc1ccccc1C1CC(c2ccc(Cl)cc2)Nc2nc(N)nn21` (stereo unspecified), the Potency entry is “inactive”.

`Cc1nc2nc(SCC(=O)NCc3ccco3)nn2c(C)c1Cc1ccccc1`: the Potency entry is “inactive”.

On to `CC(=O)OC(C(=O)NCCc1ccccc1)c1cccnc1` (stereo unspecified), for which the Potency result is “inactive”.

As for `CCOC(=O)CNC(=O)CSc1nnc(COc2ccc(Cl)cc2)n1CC`, the Potency result is “inactive”.

For the compound `CCOc1ccc(C(C)C)cc1S(=O)(=O)n1nc(C)cc1C`, the Potency entry was “inactive”.

For the compound `C=CC(=C)CCC=C(C)C`, the Potency entry was “inactive”.

For the compound `Cn1nc(-c2ccc(Cl)cc2)c2cc(C(=O)NCc3ccco3)sc21`, the Potency is 3.16 µM (active).

Consider `CCc1nnc(NC(=O)CSc2nnc(Cc3ccccc3)n2-c2ccc(OC)cc2)s1`, for which the Potency entry is “inactive”.

Regarding `O=C(CCC(=O)OCC(F)(F)C(F)F)NCc1ccccc1`, the Potency entry was “inactive”.

Take `CCOc1ccc(Cn2nnc(C(=O)NCc3ccccc3)c2N)cc1`: the Potency was 3.16 µM [single pt active] (active).

For `COc1ccc(-c2nc(CS(=O)CC(=O)N3CCC4(CC3)OCCO4)c(C)o2)cc1` (stereo unspecified), the Potency result was “inactive”.

Take `CCOc1ccc(CCNC(=O)C2CCN(c3ccc(N4CCOCC4)nn3)CC2)cc1OCC`: the Potency result is “inactive”.

For `O=C1CN(C(=O)COC(=O)C2CC(=O)N(Cc3ccco3)C2)c2ccccc2N1` (stereo unspecified), the Potency result is “inactive”.

For `CC1=C(C(=O)OCc2ccccc2)C(c2ccco2)n2ncnc2N1` (stereo unspecified), the Potency is 3.98 µM [single pt active] (active).

On to `CC1=CC(=O)C2=C(C)C[C@H](O)[C@@H]3[C@@H](OC(=O)[C@H]3C)[C@H]12`, for which the Potency result is “inactive”.

Take `CCCN1CCN(CCCNC(=O)CN2C(=O)COc3ccccc32)CC1`: the Potency result was “inactive”.

For `CCOC(=O)N1CCC(NC(=O)CCc2cn(C)c3ccccc23)CC1`, the Potency entry is “inactive”.

Turning to `O=C(CCn1c(=O)[nH]c2ccccc2c1=O)NCCCN1CCN(c2cccc(Cl)c2)CC1`, the Potency entry was “inactive”.

For the compound `CCOc1ccc(NC(=O)CCC(=O)n2nc(C)cc2C)cc1`, the Potency result was “inactive”.

Regarding `Cc1cc(NS(=O)(=O)c2ccccc2)no1`, the Potency was 3.98 µM [single pt active] (active).

With `Cc1oc2nc(SCC(=O)NCc3cccnc3)nc(N)c2c1C`, the Potency result is “inactive”.

In the case of `CCOC(=O)c1ccc(NC(=O)CS(=O)(=O)c2cn(CC)c3ccccc23)cc1`, the Potency entry is “inactive”.

Regarding `Cn1c(=O)oc2cc(S(=O)(=O)N3CCC(C(=O)Nc4ccc(OC(F)(F)F)cc4)CC3)ccc21`, the Potency entry was “inactive”.

With `Cc1cccc(CC(=O)Nc2c3c(nn2-c2cccc(Cl)c2)CS(=O)C3)c1` (stereo unspecified), the Potency result is “inactive”.

Regarding `Oc1c(Cl)cc(Cl)c(Cl)c1Cc1c(O)c(Cl)cc(Cl)c1Cl`, the Potency is 5.01 µM (active).

On to `O=C(NCc1ccc2c(c1)OCO2)c1cc2c(s1)CS(=O)(=O)C2`, for which the Potency was 12.6 µM [single pt active] (active).

For `N#CCCN1CCN(S(=O)(=O)c2ccc(S(=O)(=O)NC3CCCCC3)cc2)CC1`, the Potency result is “inactive”.

For the compound `Cc1ccc(NC(=O)CS(=O)CC(=O)N(c2ccccc2)C(C)C(=O)NC2CCCC2)cc1` (stereo unspecified), the Potency entry was “inactive”.

`COc1ccc(CCn2nnnc2C(c2ccccc2)N2CCN(C)CC2)cc1OC` (stereo unspecified): the Potency entry is “inactive”.

Regarding `CC(C)[C@H](CO)Nc1nc(Nc2cc(N)cc(Cl)c2)c2ncn(C(C)C)c2n1`, the Potency result was “inactive”.

Turning to `CC[N+](C)(CC)CCC[n+]1c(-c2ccccc2)c2cc(N)ccc2c2ccc(N)cc21`, the Potency result was “inactive”.

Take `COc1cc(C[C@H](C)N)c(OC)cc1I`: the Potency result was “inactive”.

Values taken from PubChem BioAssay AID585 (National Center for Advancing Translational Sciences (NCATS), 2007).
